Assay results reported in the supplement of paper PMC11624193, “Coupling cellular drug-target engagement to downstream pharmacology with CeTEAM” (Nature Communications, 2024).
Where “and” joins values, the source holds several entries; their conditions need not be identical. Equal entries are not always repeated. Structures can show the parent of a compound that is named as a salt. Unmarked numbers belong to inactive results.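 How the source made its calls: active = log2 fold change beyond 2 SD from the library mean after excluding viability outliers; inactive = within 2 SD.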

Molecular target: PARP1 L713F-nLuc biosensor (HCT116) (UniProt P09874)
Experiment: PARP1 L713F-nLuc/akaLuc ratio relative to DMSO control (biosensor stabilization) (fold change); higher = more PARP1 biosensor stabilization (target engagement / stabilizer), active = hit call of the paper
Conditions: stock concentration (mM; final µM = stock mM x 1): 10; 24 h

Sequence of PARP1 L713F-nLuc biosensor (HCT116) (P09874 whole entry L713F, looked up): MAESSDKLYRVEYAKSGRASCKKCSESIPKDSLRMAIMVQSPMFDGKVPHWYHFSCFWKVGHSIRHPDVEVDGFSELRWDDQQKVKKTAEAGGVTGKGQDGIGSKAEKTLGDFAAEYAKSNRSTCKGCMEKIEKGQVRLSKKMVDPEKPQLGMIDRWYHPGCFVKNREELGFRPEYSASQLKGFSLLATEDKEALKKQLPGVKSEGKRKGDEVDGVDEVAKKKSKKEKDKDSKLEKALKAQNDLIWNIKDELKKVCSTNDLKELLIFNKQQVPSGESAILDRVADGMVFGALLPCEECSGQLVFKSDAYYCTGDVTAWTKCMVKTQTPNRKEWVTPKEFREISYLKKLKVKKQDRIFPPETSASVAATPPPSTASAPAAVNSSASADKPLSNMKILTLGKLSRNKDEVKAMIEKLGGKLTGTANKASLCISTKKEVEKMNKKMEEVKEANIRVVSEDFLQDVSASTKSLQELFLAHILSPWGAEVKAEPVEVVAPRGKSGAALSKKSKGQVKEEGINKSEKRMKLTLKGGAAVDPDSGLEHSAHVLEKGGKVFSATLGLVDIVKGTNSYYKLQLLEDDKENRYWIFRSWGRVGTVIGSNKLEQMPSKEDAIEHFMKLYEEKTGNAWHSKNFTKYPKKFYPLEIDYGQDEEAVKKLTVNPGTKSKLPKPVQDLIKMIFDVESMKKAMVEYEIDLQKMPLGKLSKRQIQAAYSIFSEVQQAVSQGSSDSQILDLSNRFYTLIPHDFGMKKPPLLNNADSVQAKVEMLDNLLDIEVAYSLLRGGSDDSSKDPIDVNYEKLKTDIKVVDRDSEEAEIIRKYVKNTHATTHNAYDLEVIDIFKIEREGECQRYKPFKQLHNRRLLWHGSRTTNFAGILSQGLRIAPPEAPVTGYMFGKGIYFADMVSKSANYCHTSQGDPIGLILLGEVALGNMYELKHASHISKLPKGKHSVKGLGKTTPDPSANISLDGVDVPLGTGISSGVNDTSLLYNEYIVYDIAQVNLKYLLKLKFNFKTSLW

SMILES | PARP1 L713F-nLuc/akaLuc ratio
N#Cc1ccc2[nH]c(O)c(-c3ccc(CN4CCOCC4)cn3)c2c1 | 0.881
CC(C)(C)c1nc(-c2cccc(NS(=O)(=O)c3c(F)cccc3F)c2F)c(-c2ccnc(N)n2)s1 | 0.885
N#CC[C@H](C1CCCC1)n1cc(-c2ncnc3[nH]ccc23)cn1 [Ruxolitinib (phosphate)] | 0.575
NC(=O)c1ccc(Oc2ccc(C(N)=O)cc2)cc1 | 1.27
Nc1cc(F)ccc1NC(=O)/C=C/c1cnn(C/C=C/c2ccccc2)c1 | 0.76 and 0.99
Cc1cc(C)c(CNC(=O)c2cc(Cl)c3c(c2C)O[C@@](C)([C@H]2CC[C@H](N(C)C)CC2)O3)c(=O)[nH]1 [Valemetostat (tosylate)] | 1.05
Cc1cccc(-c2[nH]c(CNc3ccccc3F)nc2-c2ccc3ncnn3c2)n1 [Vactosertib ?(TEW-7197)] | 1.18
Cc1csc(-c2nnc(Nc3ccc(Oc4ncccc4-c4ccnc(N)n4)cc3)c3ccccc23)c1 | 1.02
Nc1ncn([C@@H]2O[C@H](CO)[C@@H](O)[C@H]2O)c(=O)n1 [Azacitidine] | 4.35 (active)
O=[N+]([O-])c1c(Nc2cc(F)cc(Cl)c2)ccc2nonc12 | 1.45
COc1ccc(C(=C2C(=O)Nc3ccccc32)c2ccc(OC)cc2)cc1 | 0.833
CCCCCCCCc1ccc(CCC(N)(CO)CO)cc1 [Fingolimod (FTY720) HCl] | 0.577
NC(=O)c1ccc(I)c([N+](=O)[O-])c1 [Iniparib] | 1.12
CCC1=C[C@@H]2CN(C1)Cc1c([nH]c3ccccc13)[C@@](C(=O)OC)(c1cc3c(cc1OC)N(C)[C@H]1[C@@](O)(C(=O)OC)[C@H](OC(C)=O)[C@]4(CC)C=CCN5CC[C@]31[C@@H]54)C2 [Vinorelbine Tartrate] | 0.576
CC(NC(=O)c1ccccc1/N=C/c1c(O)ccc2ccccc12)c1ccccc1 (configuration not stated) [Sirtinol] | 0.699
C=CC(=O)Nc1cccc(-c2c[nH]cc2CN(C)CCN)c1 | 1.61

SMILES | PARP1 L713F-nLuc/akaLuc ratio
CC(C)(C)NC(=O)[C@H]1CC[C@H]2[C@@H]3CC[C@H]4NC(=O)C=C[C@]4(C)[C@H]3CC[C@]12C [Finasteride] | 1.22
CCN(C(=O)CO)[C@H]1CN(/C(=N\C#N)Nc2cccc(OC(F)F)c2)N=C1c1ccc(Cl)c(Cl)c1 | 1.37
O=c1cc(O)cc(/C=C/c2ccc(O)c(O)c2)o1 [Hispidin] | 1.19
O=C(O)c1c[nH]c2cc(Cl)c(-c3ccc(C4(O)CCC4)cc3)cc12 | 0.446
O=C(Nc1nc2cccc(-c3ccc(CN4CCS(=O)(=O)CC4)cc3)n2n1)C1CC1 [Filgotinib] | 0.941
COc1ccccc1S(=O)(=O)Nc1ccc2c3c(cc(-n4cnc(C)c4)nc13)C(=O)N2C | 1.04
CS(=O)(=O)c1ccc(C(=O)Nc2ccc(Cl)c(-c3ccccn3)c2)c(Cl)c1 [Vismodegib (GDC-0449)] | 1.11
N#Cc1cc2cc(CN3CCC(Nc4ncnc5sc(CC(F)(F)F)cc45)CC3)ccc2[nH]1 | 1.05
N#Cc1c(-c2ccccc2)cc(-c2cc(Br)ccc2O)[nH]c1=O | 0.708
COC(=O)Nc1nc2cc(Sc3ccccc3)ccc2[nH]1 [Fenbendazole] | 2.66
CC[C@H](C)C(=O)O[C@H]1C[C@H](O)C=C2C=C[C@H](C)[C@H](CC[C@@H](O)C[C@@H](O)CC(=O)O)[C@H]21 [Pravastatin sodium] | 0.829
Cc1cc(Nc2cc(CN3CCOCC3)c3nc(C)c(Cc4ccc(Cl)cc4F)n3n2)n[nH]1 [Gandotinib] | 1.75
Cc1ccc(Nc2nccc(N(C)c3ccc4c(C)n(C)nc4c3)n2)cc1S(N)(=O)=O [Pazopanib] | 1.33
CCS(=O)(=O)N1CCC([C@@H](C)n2c(C)c(C(=O)NCc3c(OC)cc(C)[nH]c3=O)c3ccccc32)CC1 | 1.51
Cc1cc(Nc2cc(N3CCN(C)CC3)nc(Sc3ccc(NC(=O)C4CC4)cc3)n2)n[nH]1 [Tozasertib] | 0.774
COCCCc1sc(-c2ccccc2)nc1C(=O)Nc1ccccc1-c1nc2cc(CN3CCCC3)cnc2s1 [Sirtuin modulator 1] | 0.737
